Pf Dd2 inh – qHTS Primary assay for Inhibitors of Plasmodium falciparum Dd2 growth in vitro. P. falciparum Dd2 growth, SYBR Green, 72 h. Potency, µM (series often up to 28.9 µM), without a hit: at the highest dose activity, negative = inhibition, usual class: inhibitors. 120,000 compounds, 4.3% hits; active = well fitted inhibition curve with a large enough effect;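 also: plate controls were DMSO vehicle for no effect and reference drug for full effect; nearly all actives have a fitted effect of over 65% in size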
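Readout: SYBR Green fluorescence, 485 nm excitation, 535 nm emission, after ~16 h lysis at 37C. Before that, Dd2-infected red cells (2.5% hematocrit) grew 72 h with compound, 29 uM top final concentration.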
Starred values were filed as active, the others as inactive; [ ] = dose if it differs, or a comment. The sample as a whole holds a higher share of hits than the screen did. Potency is read from the fitted curve at half-maximal effect.

Screening C=C[C@H]1CN2CC[C@H]1C[C@@H]2CNC(=O)c1ccc(N(C)C)cc1 returned Pf Dd2 inh -5%[44.1 µM].
Screening CC(C)C(=O)N1C[C@@H]2CCCN3CCC[C@@H]([C@H]23)[C@H]1CCCC(=O)NCC1CC1 returned Pf Dd2 inh -1%.
Screening CCc1cccc2c(C(CC(=O)N3CCc4ccccc4C3)c3cccc4c3OCO4)c[nH]c12 (configuration not stated) returned Pf Dd2 inh 8.9µM*.
`COc1ccc(C2(C(=O)NCC(=O)N3CCCCCNC(=O)CC3c3ccccc3)CC2)cc1` (configuration not stated) gave Pf Dd2 inh -2%.
Screening CCN1CCC(N(Cc2ccc(F)cc2)C(=O)Nc2cccc(C(F)(F)F)c2)CC1 returned Pf Dd2 inh 13µM*.
For CN1CCCCCC(O)c2cc(C(=O)N3CCN(c4ccccn4)CC3)ccc21 (configuration not stated) the results were Pf Dd2 inh inactive.
`CC1(COc2cccnc2)COc2ccc(C(=O)NC3CCC(O)CC3)cc2N1` (configuration not stated) gave Pf Dd2 inh -21%[44.1 µM].
O=C(CCN1CCCC1=O)NC1CCCN(CCCc2ccccc2)C1 (configuration not stated) was read as Pf Dd2 inh inactive.
For COc1ccc(CC(=O)NCCc2csc(-c3ccc(Cl)cc3)n2)cc1 the results were Pf Dd2 inh -13%.
`O=C1CCN(C(=O)C2CCN(C(=O)C3(c4ccccc4)CC3)CC2)CCCCCCN1` gave Pf Dd2 inh 3%.
`COc1ccc(NC(=O)[C@@H]2C[C@H](c3cccc(C(F)(F)F)c3)N(Cc3cnn(C)c3)C2)cc1` gave Pf Dd2 inh inactive.
`CCc1nc2c(c(-c3ccc(Cl)cc3)n1)CN(CC1CC1)CC2` gave Pf Dd2 inh 4.5µM*.
`O=C(c1ccncc1F)N1C[C@@H](COCC2CC2)[C@H](c2ccncc2)C1` gave Pf Dd2 inh -7%.
NC(=O)[C@@H]1CCCN1CC[C@H]1CN(C(=O)C2CCCC2)CC[C@H]1CC(=O)O was read as Pf Dd2 inh 1%[44.1 µM].
`Cc1ccc(CNC(=O)c2ccc3c(c2)N(Cc2ccccc2)C(=O)c2ccccc2S3(=O)=O)cc1` gave Pf Dd2 inh -44%.
CC(=O)c1cc(CN2CCC(CO)(Cc3ccccc3Cl)CC2)cs1 was read as Pf Dd2 inh -11%.
For CC(C)CSc1ccccc1NC(=O)c1sc2nc(-c3ccncc3)ccc2c1N the results were Pf Dd2 inh 3.2µM*.
For COC[C@@H]1CN(C(=O)c2ccc(OC)cc2OC)C[C@H]1C(N)=O the results were Pf Dd2 inh 16%.
For CCOC(=O)C1(Cc2ccccc2C)CCCN(Cc2cn(CC(N)=O)c3ccccc23)C1 (configuration not stated) the results were Pf Dd2 inh 14µM*.
For O=C(COc1cccc(-c2nnc3n2CCCC3)c1)NCc1ccccc1 the results were Pf Dd2 inh inactive.
Screening CCC(c1cccs1)N1C(=O)[C@H]2CN(S(=O)(=O)c3ccc(C(C)C)cc3)C[C@H]2C1=O (some centres not stated) returned Pf Dd2 inh inactive.
For Cc1ccccc1C(=O)N1CCC(c2n[nH]c(=O)n2-c2ccccc2)CC1 the results were Pf Dd2 inh -10%.
CN1[C@@H](CCC(=O)N2CCN(c3ccccc3)CC2)CNC(=O)[C@@H]2[C@H]1CCN2Cc1ccc(F)cc1 was read as Pf Dd2 inh inactive.
`CCOc1ccc(OCC)c(NC(=O)C2CCCN(S(=O)(=O)c3ccc(C)cc3)C2)c1` (configuration not stated) gave Pf Dd2 inh inactive.
`CCC1=NS(=O)(=O)c2cc(NC(=O)C3CC3)ccc2N1CC(C)C` gave Pf Dd2 inh 4.5µM*.
For Cc1ccncc1C(=O)N1CCn2c(nnc2[C@@H]2C[C@@H](O)CN2Cc2ccccc2)C1 the results were Pf Dd2 inh 40%.
CCOc1ccc(NC(=O)C(CC)n2c(=O)c(-c3ccccc3NC(C)=O)nc3ccccc32)cc1 (configuration not stated) was read as Pf Dd2 inh -8%.
O=C1CCCCCN1CCC(=O)N1CCn2nc(Cc3ccccc3)cc2C1 was read as Pf Dd2 inh -20%.
`CC(=O)Nc1ccc(NC(=O)c2cc(-c3ccncc3)cn2Cc2ccccc2C)cc1` gave Pf Dd2 inh 3.2µM*.
`CN1C(=O)C2(CCN(Cc3cncs3)C2)c2ccccc21` (configuration not stated) gave Pf Dd2 inh inactive.
CCc1cc(N2CCC3(CC2)CC(c2ccccc2)C(=O)N3)nc(N(C)C)n1 (configuration not stated) was read as Pf Dd2 inh -8%.
COc1ccc(CC(=O)N2Cc3ccccc3CC23CCCN(C(=O)CN)C3)cc1 (configuration not stated) was read as Pf Dd2 inh -21%.
For Cc1ccc(-c2nc3c(c(SCC(=O)N(C)c4ccccc4)n2)Cc2c(CO)cnc(C)c2O3)cc1 the results were Pf Dd2 inh 5.6µM*.
`Cc1ncccc1C(=O)NCC(=O)N1CCCCCNC(=O)CC1c1ccccc1` (configuration not stated) gave Pf Dd2 inh 14%.
Screening O=C(CN1C(=O)CCc2cc(S(=O)(=O)N3CCOCC3)ccc21)NCc1ccc(Cl)cc1 returned Pf Dd2 inh inactive.
O=C(C1CCCC1)N1CC2(CCN(C3CCCCC3)C2)Cc2ccccc21 (configuration not stated) was read as Pf Dd2 inh 10µM*.
For Nc1nc(C2CC(N)C2)cc(N2CCC(C(=O)NCc3ccccn3)CC2)n1 (configuration not stated) the results were Pf Dd2 inh -22%.
Screening COCCc1nncn1C1CCN(C(=O)c2cccc(Br)c2)CC1 returned Pf Dd2 inh -17%.
For COc1ccc(OC)c(CN2CCC3(CC2)CC3C(=O)N(C)CCOc2ccc(C)cc2)c1 (configuration not stated) the results were Pf Dd2 inh -5%.
Screening COc1cc(Cl)c(C)cc1NC(=O)CN1C(=O)NC2(CCS(=O)(=O)CC2)C1=O returned Pf Dd2 inh inactive.
Screening COc1ccccc1C(=O)N1CCCn2nc(C)c(-c3ccccc3Oc3ccccc3)c21 returned Pf Dd2 inh -19%[44.1 µM].
`COCCCNC(=O)c1cn2ccnc(-c3ccc(OC)cc3)c2n1` gave Pf Dd2 inh -10%.
Screening Cc1nc(CN2Cc3nc(Nc4ccc(C(F)(F)F)cc4)ccc3OCC2=O)cs1 returned Pf Dd2 inh 11µM*.
`CCC(C(=O)N1CCc2onc(-c3ccc(F)c(F)c3)c2C1)n1cccn1` (configuration not stated) gave Pf Dd2 inh -24%.
For COc1ccc(NC(=O)c2sc3nc(C)c(C(=O)Nc4ccc(C)cc4C)c(-c4sccc4C)c3c2N)cc1 the results were Pf Dd2 inh 3.2µM*.
`COc1cc(OC)cc(-c2cc3nc(C)c(CCC(=O)Nc4ccccc4OC)c(C)n3n2)c1` gave Pf Dd2 inh inactive.
`Cc1cc(C(=O)N2c3ccccc3CC2c2nc(C(C)C)no2)nn1C` (configuration not stated) gave Pf Dd2 inh 11%[5.79 µM].
Cc1ccc(C)c(NC(=O)Cn2c(N3CCN(c4ccccc4)CC3)nc(C)cc2=O)c1 was read as Pf Dd2 inh -42%.
O=C(NCc1ccccc1)N1CCC(Cc2nc(-c3ccccc3)n[nH]2)C1 (configuration not stated) was read as Pf Dd2 inh -11%.
Screening O=C(c1ccc(Cl)cc1)N1CCC2(CC1)OCC(C(=O)N1CCCC1)N2C(=O)c1ccccc1 (configuration not stated) returned Pf Dd2 inh inactive.
COc1ccc(CNS(=O)(=O)c2cc3c(cc2Cl)NC(=O)CO3)cc1 was read as Pf Dd2 inh 38%[0.594 µM].

High-throughput results: PubChem, National Center for Advancing Translational Sciences (NCATS)
